Screens deposited in PubChem BioAssay by several laboratories.
The list is not random: actives were taken first. Their share in the collection is about 4.3%.
BoNT A protease: blocks Botulinum neurotoxin A light chain protease; actives 0.17% (n = 360,000); multiplex microsphere protease substrate cleavage, flow cytometry; inhibition, % at 10 µM
BoNT-F LC inh: BoNT F light chain protease inhibition | Multiplex microsphere protease cleavage assay, flow cytometry | inhibition, % at 10 µM | actives 0.22% (n = 360,000) | AID 588497; in the data active = inhibition above about 35%, passing the limit was not always enough; inconclusive = no clear call, values can overlap the other calls
Anthrax LF inh2: anthrax lethal factor protease inhibition; AID 588501; inhibition, % at 10 µM; actives 0.12% (n = 360,000); P15917; multiplex microsphere protease cleavage assay, LF
PfHsp40 yeast: compounds rescuing yeast from Plasmodium falciparum HSP40 toxicity; S. cerevisiae expressing PfHsp40, growth rescue, ATP luminescence; growth rescue, % at 12.5 µM; actives 0.68% (n = 340,000); AID 504582; in the data active = growth rescue above about 28%, passing the limit was not always enough; inconclusive = no clear call, values can overlap the other calls;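 note: yeast W303a lacking pdr1 and pdr3 grown in galactose medium; growth measured after three days at 30 °C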
MazF activator: MazEF (E. coli) toxin RNase activation | FAM/BHQ RNA-DNA oligo cleavage fluorescence, 5 h | activation, % at 20 µM | P0AE70 | actives 0.32% (n = 350,000); in the data active = activation above about 50%
Target sequence (P0AE70 whole entry, looked up): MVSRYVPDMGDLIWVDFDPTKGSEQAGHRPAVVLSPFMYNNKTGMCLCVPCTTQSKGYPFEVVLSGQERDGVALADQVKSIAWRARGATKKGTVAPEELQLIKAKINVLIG
Bead autofluor: counter-screen for toxin protease inhibitors: compound fluorescence. compound autofluorescence counterscreen, microsphere flow cytometry; stronger effect = higher value. actives 3.1% (n = 360,000). AID 624483. fluorescence intensity (test concentration not listed); in the data active = fluorescence intensity above about 16000; inconclusive = no clear call, values can overlap the other calls
Numbers stand for hits; i = inactive; ? = inconclusive; nt = no result shown. Cut-off read from the data, not from the text of the source, unless noted: active = inhibition above about 30%; inconclusive = no clear call, values can overlap the other calls; inactive = below that.

SMILES	BoNT A protease	BoNT-F LC inh	Anthrax LF inh2	PfHsp40 yeast	MazF activator	Bead autofluor
CCc1c(C(=O)Nc2ncn(Cc3cccc(C)c3)n2)csc1C	?	i	i	i	i	16518
O=C(C1=C(O)C(=O)N(c2ncccn2)C1c1ccc(F)cc1)c1ccco1 (stereo not drawn)	i	?	i	i	i	i
CC(=O)Nc1cccc(OCC(=O)Nc2ccc(F)cc2)c1	i	i	i	i	i	i
CCS(=O)(=O)c1ccc(O)c(NC(=O)Nc2ccccc2OC)c1	nt	nt	nt	i	i	nt
CN(C)c1ccnc(SCc2ccccc2Cl)c1C#N	i	i	i	i	i	22367
CC(C(=O)NCCCn1ccnc1)(c1ccccc1)c1ccccc1	i	?	i	i	i	i
COc1ccc(NC(=O)c2oc3ccccc3c2NC(=O)c2ccco2)c(OC)c1	i	i	i	i	i	23875
COc1cccc(NC(=O)CN(C)C(=O)c2cc3c(s2)CCCCC3)c1	i	i	i	i	i	i
CCCCNC(=O)c1cn(C)c2ccc(S(=O)(=O)N3CCCC3)cc2c1=O	i	i	i	i	i	i
Nc1nonc1C(=O)N/N=C/c1cc(Br)ccc1O	nt	nt	nt	168	i	nt
Cc1cc(NC(=O)c2noc3c2CCCCC3)no1	i	i	i	i	i	i
CCN(CC(=O)NCc1ccc(Cl)cc1)C(=O)c1cc(S(=O)(=O)N2CCOCC2)ccc1C	i	i	i	i	i	i
COCCn1c(SCC(=O)Nc2cc(C)cc(C)c2)nc2ccccc2c1=O	i	i	i	i	i	i
O=C(Nc1ccc2c(c1)OCCO2)c1cccc(S(=O)(=O)N2CCCCC2)c1	?	i	i	i	i	21092
CCOc1oc(-c2ccc(OC)cc2)nc1C(F)(F)F	i	i	i	i	i	16401
Cc1cn(CC(=O)N(C)Cc2ccco2)c(=O)[nH]c1=O	i	i	i	i	i	i
CCc1nc2oc3cc(OC)ccc3c(=O)c2c(=O)n1Cc1ccccc1	?	i	i	i	i	24709
CN(C)c1ccc(/C=C/c2nc3ccccc3s2)cc1	i	i	i	i	i	i
O=C(Nc1c2c(nn1-c1ccccc1)CS(=O)C2)c1ccco1 (stereo not drawn)	i	i	i	i	i	i
COc1ccc(Nc2nc(C)nc3c2nnn3Cc2ccccc2Cl)c(OC)c1	i	i	i	i	i	i
CCn1nc(C)c(CN2CCc3c([nH]c4ccccc34)C2c2ccc(F)c(OC)c2)c1C (stereo not drawn)	i	i	i	i	i	i
CC1(C)CC(=O)C2=C(C1)N(CC1CCCO1)C(=O)C2(NC(=O)c1cccnc1)C(F)(F)F (stereo not drawn)	i	i	i	i	i	17055
COc1ccc(OCc2cccc(C(=O)O)c2)cc1	i	i	i	i	i	?
CCC(C)(C)c1ccc(OCCCC[n+]2cccc(C)c2C)c(C(C)(C)CC)c1	nt	nt	nt	44.9	i	nt
C/C=C/Cn1c(SC)nc2c1c(=O)[nH]c(=O)n2C	i	i	i	i	i	i
SMILES	BoNT A protease	BoNT-F LC inh	Anthrax LF inh2	PfHsp40 yeast	MazF activator	Bead autofluor
CC(=O)NC(=S)Nc1ccccc1C(=O)Nc1ccccc1	i	i	i	i	i	i
Nc1nc2c(ncn2[C@@H]2O[C@H](CNCc3ccccc3)[C@@H](O)[C@H]2O)c(=O)[nH]1	i	i	i	nt	nt	i
CCCN1C(=O)c2ccc(C(=O)NCc3ccco3)cc2C1=O	?	i	i	i	i	23188
CSCC[C@H](NC(=O)OCc1ccccc1)C(=O)O	i	i	i	i	i	22450
COC(=O)c1ccc(C2C(C(=O)OCC(C)C)=C(C)N=C3SCCC(=O)N32)cc1 (stereo not drawn)	i	i	i	i	i	22462
Cc1cc(N2CCN(c3ccccc3)CC2)nc(NCc2ccccc2)n1	i	i	i	i	55.1	i
